Inconclusive results are not listed. Where a call stands in place of a potency, no number is given. Values without a mark were called inactive. Active and inactive are the calls of the source. Calls follow the shape of the dose curve; as a rule, active = well fitted curve in the direction sought with a large enough effect; inconclusive = small, poorly fitted or top-dose-only effect, or another doubt; inactive = no such curve, though single readings can be large; an effect the other way counts as inactive or inconclusive. Peptide text beside a SMILES is read from it. * marks the point of attachment. AFC = O=c1cc(C(F)(F)F)c2ccc(N*)cc2o1
Columns and labels:
[1] = biological target: Aldehyde dehydrogenase, mitochondrial (Homo sapiens) (UniProt P05091); assay: qHTS for Inhibitors of the Aldehyde Dehydrogenase Family (ALDH2) Primary screen (AID 2061308); conditions: ALDH2 enzyme inhibition qHTS, 1536-well; series mostly up to 56 µM; also: nearly all actives have a fitted effect of over 55% in size
[2] = biological target: Retinaldehyde dehydrogenase 3 (Homo sapiens) (UniProt P47895); assay: qHTS for Inhibitors of the Aldehyde Dehydrogenase Family (ALDH1A3) Primary screen (AID 2061315); conditions: ALDH inhibition qHTS; series mostly up to 56 µM

SMILES | Potency [1] | Potency [2] | activity change, negative = inhibition [1] | activity change, negative = inhibition [2]
COc1c(C)c(OCC=C(C)C)cc2c1CNC2=O | inactive | inactive | – | –
COc1ccc(C(=O)O[C@H]2CC(C)=CC[C@@]3(C)[C@@H](OC(C)=O)C[C@@](O)(C(C)C)[C@H]23)cc1 | inactive | inactive | – | –
COc1cc(CO)cc(OC)c1O[C@@H]1O[C@H](CO)[C@@H](O)[C@H](O)[C@H]1O | inactive | inactive | – | –
O=C(/C=C/c1ccc(O)cc1)OC[C@@]1(O)C=C[C@@H]2C(C(=O)O)=CO[C@@H](O[C@@H]3O[C@H](CO)[C@@H](O)[C@H](O)[C@H]3O)[C@@H]21 | inactive | inactive | – | –
C[C@@H]1CC[C@]2(C)C3(C)CC[C@@]2(OC3=O)[C@@]12C[C@H](c1ccoc1)OC2=O | inactive | inactive | – | –
COC(=O)C1C(O)CCC2CN3CCc4c([nH]c5ccccc45)C3CC21 (centres undefined) | inactive | inactive | – | –
CC(=O)O[C@H]1[C@H](C)[C@@H](O)[C@H]2[C@@H]1C=C(C(=O)O)[C@H]1C[C@@H]3[C@H]([C@H]21)[C@H]1C(=O)O[C@@H]2CC[C@@]3(C)O[C@]1(O)[C@@H]2C | inactive | inactive | – | –
O=C(OCc1cccc(O)c1O[C@@H]1O[C@H](CO)[C@@H](O)[C@H](O)[C@H]1O)C1(O)C(=O)C2C=CC1C1C=CC(=O)C(O)(C(=O)OCc3cccc(O)c3O[C@@H]3O[C@H](CO)[C@@H](O)[C@H](O)[C@H]3O)C21 (some centres undefined) | inactive | inactive | – | –
Nc1ncnc2c1ncn2CCNCCCCCO | inactive | inactive | – | –
CC(C)=CCc1cc(O[C@@H]2O[C@H](CO[C@@H]3OC[C@](O)(CO)[C@H]3O)[C@@H](O)[C@H](O)[C@H]2O)ccc1O | inactive | inactive | – | –
CC1(C)CC[C@]2(C(=O)O[C@@H]3O[C@H](CO)[C@@H](O)[C@H](O)[C@H]3O)CC[C@]3(C)C(=CCC4[C@@]5(C)CC[C@H](O[C@@H]6O[C@H](C(=O)O)[C@@H](O)[C@H](O)[C@H]6O)C(C)(C)C5CC[C@]43C)C2C1 (some centres undefined) | inactive | inactive | – | –
O=C(N/N=C/c1ccc(O)c(O)c1)c1cc2ccccc2cc1O | inactive | inactive | – | –
O=C(O)c1cccc(C(=O)CCC2OC(n3cnc4c(=O)[nH]cnc43)C(O)C2O)c1 (centres undefined) | inactive | inactive | – | –
CC(=O)NCc1cccc(OC[C@@H](O)CNCCc2ccc(NS(=O)(=O)c3ccccc3)cc2)c1 | inactive | inactive | – | –
CC(=O)C1=CCC2C3CCC4CC(O[C@@H]5O[C@H](CO)[C@@H](O[C@@H]6O[C@@H](C)[C@H](O)[C@@H](O)[C@H]6O)[C@H](O)[C@H]5O[C@@H]5O[C@H](CO)[C@@H](O)[C@H](O)[C@H]5O)CCC4(C)C3CCC12C (some centres undefined) | inactive | inactive | – | –
COc1ccc(/C=C/C(=O)O[C@@H]2[C@@H](O)[C@@H](O)[C@H](O[C@H]3[C@@H]4C=CO[C@@H](O[C@@H]5O[C@H](CO)[C@@H](O)[C@H](O)[C@H]5O)[C@@H]4[C@@]4(CO)O[C@@H]34)O[C@H]2C)cc1 | inactive | inactive | – | –
COc1ccc(/C=C/C(=O)O[C@@H]2[C@@H](O[C@@H]3O[C@H](CO)[C@@H](O)[C@H](O)[C@H]3O)[C@@H](O)[C@H](O[C@H]3C4C=CO[C@@H](O[C@@H]5O[C@H](CO)[C@@H](O)[C@H](O)[C@H]5O)C4[C@@]4(CO)O[C@@H]34)O[C@H]2C)cc1 (some centres undefined) | inactive | inactive | – | –
O=C(O)Cc1cn([C@@H]2O[C@H](CO)[C@@H](O)[C@H](O)[C@H]2O[C@@H]2O[C@H](CO)[C@@H](O)[C@H](O)[C@H]2O)c2ccccc12 | inactive | inactive | – | –
C=C1C(OC(C)=O)CCC2(C)CC3(O)OC(=O)C(C)=C3CC12 (centres undefined) | inactive | inactive | – | –
CN(C)C(=O)C(=O)c1cn(C)c2cc(Cl)c(C(=O)N3CCC(Cc4ccc(F)cc4)CC3)cc12 | inactive | inactive | – | –
CC(C)(O)C(O)C(=O)OCc1ccc(O[C@@H]2O[C@H](CO)[C@@H](O)[C@H](O)[C@H]2O)cc1 (some centres undefined) | inactive | inactive | – | –
C[C@]1(OC(=O)/C=C\c2ccc(O)cc2)C[C@@H](O)[C@]2(O)C=CO[C@@H](O[C@@H]3O[C@H](CO)[C@@H](O)[C@H](O)[C@H]3O)C12 (some centres undefined) | inactive | inactive | – | –
C[C@@H]1O[C@@H](O[C@H]2[C@H](OC(=O)[C@]34CCC(C)(C)C[C@H]3C3=CCC5[C@@]6(C)C[C@H](O)[C@H](O[C@@H]7O[C@H](CO[C@@H]8OC[C@H](O)[C@H](O)[C@H]8O)[C@@H](O)[C@H](O)[C@H]7O)C(C)(C)C6CC[C@@]5(C)[C@]3(C)C[C@H]4O)OC[C@@H](O)[C@@H]2O)[C@H](O)[C@H](O[C@@H]2OC[C@](O)(CO)[C@H]2O)[C@H]1O[C@@H]1OC[C@H](O)[C@H](O[C@@H]2OC[C@@H](O)[C@H](O)[C@H]2O)[C@H]1O (some centres undefined) | – | – | -4.16% [at 11.2 µM] | 0.994% [at 11.2 µM]
CC1(C=O)CCCC2(C)C1CCC13CC(CO)C(CCC12)C3 (centres undefined) | inactive | inactive | – | –
CC(=O)OC1CC(C)C2(CCC3(CC(=O)OC3O)O2)C2(C)CCCC(C)(C)C12 (centres undefined) | inactive | inactive | – | –
CC(=O)N[C@@H](Cc1c[nH]c2ccccc12)C(=O)N[C@@H](CCC(=O)O)C(=O)N[C@@H](Cc1cnc[nH]1)C(=O)N[C@@H](CC(=O)O)C(=O)Nc1ccc2c(C(F)(F)F)cc(=O)oc2c1 (Ac-WEHD-{AFC}) | inactive | inactive | – | –
C[C@H]1O[C@@H](O[C@H]2CC[C@@]3(C)C(CC[C@]4(C)C3CC=C3C5CC(C)(C)CC[C@]5(C(=O)O)CC[C@]34C(=O)O)C2(C)C)[C@H](O)[C@@H](O)[C@@H]1O (some centres undefined) | inactive | inactive | – | –

— PubChem BioAssay (NCATS)
